Unmarked numbers belong to inactive results.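 The calls were made as follows: active = response relative to DMSO over 150%; inconclusive = yeast strain with under 70 recorded events; inactive = the rest.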
Assay: yeast AGP1-GFP fluorescence change, single-dose confirmation – cell-based, flow cytometry, S. cerevisiae, cherry pick set 3 (AID 504334);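 also: median GFP fluorescence per well by flow cytometry over the all cells gate; ratio of sample to mean DMSO control signal so DMSO = 100% not 0%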
Conditions: S. cerevisiae AGP1-GFP strain, 3 h, at 10 µM, stronger effect = higher value

CCC(C)Nc1nc(N)c([N+](=O)[O-])c(Nc2cc(OC)ccc2OC)n1 (centres undefined)
percent response vs DMSO: 98.8%

Cn1c(=O)c2c(n3cnnc13)-c1ccccc1CC21CCCC1
percent response vs DMSO: 104%

Oc1c(I)cc(Cl)c2cccnc12
percent response vs DMSO: 100%

CNc1cccc2c1C(=O)c1ccccc1C2=O
percent response vs DMSO: 100%

CC1=CN2C(=N)/C(=C/c3ccc(C)o3)C(=O)N=C2S1
percent response vs DMSO: 98.1%

CCN(CC)C(=O)Oc1cc(=O)n(C)c2ccccc12
percent response vs DMSO: 100%

CN1CCN(C(=O)c2cc(COc3ccc(F)cc3Cl)on2)CC1c1ccccc1 (centres undefined)
percent response vs DMSO: 101%

C=CCNc1ncnc2ccc(Br)cc12
percent response vs DMSO: 101%

O=C(/C=C/Nc1cccc(O)c1)c1ccccc1
percent response vs DMSO: 102%

NC(=O)COc1cccc2cccnc12
percent response vs DMSO: 98.1%

OCc1ccc(O)c2ncccc12
percent response vs DMSO: 98.8%

Cc1ccc(NN2C(=O)C=C(c3ccccc3)C2=O)cc1
percent response vs DMSO: 92.8%

CCC(C)Nc1nc(N)c([N+](=O)[O-])c(Nc2ccccc2OC)n1 (centres undefined)
percent response vs DMSO: 104%

Oc1c(Br)cc(Br)c2cccnc12
percent response vs DMSO: 109%

CC(=O)CC(=O)Nc1ccc(C(N)=O)cc1
percent response vs DMSO: 100%

COc1ccc(N/C=C/C(=O)c2ccc(Cl)cc2)cc1
percent response vs DMSO: 98.1%

C/C(=C\C(=O)c1ccccc1)Nc1ccc(O)cc1
percent response vs DMSO: 98.4%

O=C(O)c1ccc2cccnc2c1O
percent response vs DMSO: 99.8%

Cc1nc2c(O)cccc2cc1CO
percent response vs DMSO: 99.1%

Nc1[nH]c(=O)nc(Nc2ccccc2)c1N=O
percent response vs DMSO: 101%

CC(=O)Nn1cnc2c(c1=O)C1(CCCCC1)Cc1ccccc1-2
percent response vs DMSO: 104%

CC(=O)NC(C)c1cc(Cl)c2cccnc2c1O (centres undefined)
percent response vs DMSO: 102%

CC(=O)Nn1cnc2c(c1=O)C1(CCCC1)Cc1ccccc1-2
percent response vs DMSO: 99.1%

O=C(Nc1ccccc1)O/N=C1/CCCc2occc21
percent response vs DMSO: 94.4%

FC(F)Oc1cccc2cccnc12
percent response vs DMSO: 96.4%

C[n+]1cccc2cccc([O-])c21
percent response vs DMSO: 98.8%

C/C(=N\NC(=O)c1ccccc1)c1ccccc1F
percent response vs DMSO: 105%

CSc1nc(Nc2ccc(Cl)cc2)c(C#N)c(=O)[nH]1
percent response vs DMSO: 98.4%

O=C(Nc1ccccc1Cl)ON=C1c2ccccc2-c2ccccc21
percent response vs DMSO: 99.1%

C/C(=C\C(=O)c1ccc(Cl)cc1)Nc1ccc(Br)cc1
percent response vs DMSO: 99.8%

Cn1cccc1C(=O)Nc1nc(-c2ccccn2)cs1
percent response vs DMSO: 99.1%

Cc1cn2c(N)c(C=C3C=C(Cl)C(=O)C(Cl)=C3)c(=O)nc2s1
percent response vs DMSO: 101%

COc1ccc(OC)c(N/C(C)=C/C(=O)c2ccccc2)c1
percent response vs DMSO: 99.8%

Cc1cccc(Nc2cc(=O)[nH]c(=O)[nH]2)c1
percent response vs DMSO: 96.8%

Cc1cc(C)c2ccc(N)nc2c1O
percent response vs DMSO: 101%

CSc1nc(S(C)(=O)=O)nc2[nH]c(=O)[nH]c12
percent response vs DMSO: 103%

CCC(=O)Nn1cnc2c(c1=O)C1(CCCCC1)Cc1ccccc1-2
percent response vs DMSO: 102%

CCCCC(=O)NCCc1cc2c(OC)ccc(OC)c2[nH]c1=O
percent response vs DMSO: 98.8%

CC(=O)Nc1ccc(-c2nc3ccccc3o2)cc1
percent response vs DMSO: 96.8%
